Test results as given in the supplement of paper PMC3334620.
In all, about 33,000 sequences were measured (“E-score (-0.5 to 0.5)”: median about -0.01, highest 2% from about 0.26 on). Shown is part of a subset that was picked to be rich in the highest values.

molecular target: Ste12 (UniProt P13574); assay: PBM E-score (8-mer binding enrichment) (E-score (-0.5 to 0.5)); higher = stronger / more preferred TF binding; settings: protein concentration: 200 nM; construct: GST-DNA-binding domain
How it was run: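 E-scores (a modified Wilcoxon-Mann-Whitney statistic) were assigned by the Universal PBM Analysis Suite to every ungapped eight-base word pooled with its reverse complement. The input came from universal all-10-mer Agilent arrays made double-stranded by primer extension and probed with GST-tagged yeast transcription factors at about 100-200 nM. Fluorescent anti-GST detected bound protein, and masliner normalised the scans.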

Sequence of UniProt P13574 (P13574 whole entry, the tested form may be a part): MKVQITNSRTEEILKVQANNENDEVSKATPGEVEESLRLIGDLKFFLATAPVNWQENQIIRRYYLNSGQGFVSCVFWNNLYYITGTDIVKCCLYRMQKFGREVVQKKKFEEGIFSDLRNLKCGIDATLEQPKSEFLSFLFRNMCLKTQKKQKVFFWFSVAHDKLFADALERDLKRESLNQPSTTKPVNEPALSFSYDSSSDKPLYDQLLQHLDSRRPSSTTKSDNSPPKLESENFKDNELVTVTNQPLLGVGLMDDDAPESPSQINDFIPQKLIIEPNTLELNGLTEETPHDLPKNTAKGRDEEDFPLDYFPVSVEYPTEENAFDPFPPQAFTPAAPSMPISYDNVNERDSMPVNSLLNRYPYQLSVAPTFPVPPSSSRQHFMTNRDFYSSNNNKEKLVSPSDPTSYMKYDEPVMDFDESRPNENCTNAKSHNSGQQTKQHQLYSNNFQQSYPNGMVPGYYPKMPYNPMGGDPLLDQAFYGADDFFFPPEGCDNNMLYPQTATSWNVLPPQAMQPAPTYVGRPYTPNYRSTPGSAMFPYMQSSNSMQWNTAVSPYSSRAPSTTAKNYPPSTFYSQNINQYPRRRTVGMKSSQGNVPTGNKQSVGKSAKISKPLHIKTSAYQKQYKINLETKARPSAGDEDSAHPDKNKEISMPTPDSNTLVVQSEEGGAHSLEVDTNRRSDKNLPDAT

Sequence | PBM E-score
AGTATATC | -0.0122
TAGTGATA | -0.126
AATGTTTA | 0.174
AAGTTCGT | -0.226
ACCTAACG | -0.137
GACATAGA | 0.0743
AAAACATG | 0.324
CGCCCACC | 0.139
TTATTAAA | 0.321
CTGGGGTA | -0.145
ATTTTAAG | 0.161
CCCCCACC | -0.207
TATTTCAA | 0.282
AAGTTGCA | -0.0946
CGCGGGAC | 0.012
TAGTAAAA | 0.211
ATGAAACC | 0.457
ACTGAGCC | -0.00502
CACTGGAA | -0.101
CCTCGCAA | 0.18
ATAAAAAG | 0.315
AAATCTTC | 0.0263
GTCCAAAA | 0.123
GATTATTA | 0.196
GGGTTTTA | 0.217
AGTAGGAG | -0.119

Sequence | PBM E-score
GTCTCTGA | -0.168
TCGAAAAA | 0.238
AAAACACA | 0.198
CACAACTA | 0.153
AAGAGATA | -0.0137
CTTTGAAA | 0.318
AGCGTTTC | 0.294
CCATGCCC | -0.0778
CTAGGAAA | -0.0731
CATTTATA | 0.189
CGAACGAC | -0.034
GTGTAAAA | 0.15
AGGGTGGC | -0.0324
AAAACATT | 0.28
CAGAATAC | 0.0945
CGCCAAAA | 0.227
AATCAGAG | 0.0937
ACATCTGA | -0.24
CCGGTCGC | -0.0319
CTGGCATC | -0.283
CATGAAGA | -0.0377
CTGTCAAG | -0.2
CTGTGGTA | -0.0102
AGTGTTTA | 0.174
CGCCGTCA | 0.0459
AATTAAAG | 0.103

Sequence | PBM E-score
CAACTGTA | -0.0454
ATGCACAG | -0.111
AATGTAAA | 0.269
AACATTTA | 0.29
TACAAACA | 0.21
CCCCGTTA | -0.00038
CCGACACA | -0.0323
GCAGGTAA | 0.0649
ATAAACTG | 0.302
ACCAAAAT | 0.254
AAACCCAA | 0.349
AGTTTGCG | 0.122
ACTACATG | 0.0147
CTGAAATA | 0.202
TATCAAAA | 0.302
GCGATTTA | 0.0399
TACCTGGA | -0.0387
CGTGGGGA | 0.0623
AGTGTAGG | 0.00693
ATGTTACA | 0.297
CGGAAGAA | 0.0583
CGGAGAAG | -0.00086
CAAACAGA | 0.12
GGTTACTA | 0.0972
GTGTTCGA | 0.0597
GGTTCATA | -0.0487

Sequence | PBM E-score
ATTATCCC | 0.0652
ATTTCAAG | 0.0717
GTATCGTA | 0.0508
AACCCTGA | 0.305
TTCTGAAA | 0.365
TCTCTCAA | 0.0783
CTTGTTTC | 0.375
AAGAAAAA | 0.158
ATAGGAAA | 0.0645
AGTCCACA | -0.173
ATTGAAAC | 0.398
ATGCGATG | 0.00552
ATGTAACA | 0.288
CCTCTACG | -0.283
AAGACATG | -0.137
CGGTGGGA | 0.033
ATACACAG | -0.054
ATTGTTTC | 0.356
CAAACACG | 0.17
ATTCGCGA | 0.0844
CAATCCCC | 0.0988
CGCCGGCG | 0.275
CAATCTTC | 0.144
TAAGCTCA | -0.18
CAAACGGA | 0.0164
CCCTGAGG | -0.213

Sequence | PBM E-score
ATTCCACA | 0.268
AGTAGGCG | -0.256
CTAGGGCC | -0.187
AAACATGT | 0.301
GAGCCAGA | -0.0414
ACTAAGAG | -0.0255
GCGTGAAC | -0.0471
CAAACGTC | 0.0704
ACAAGCAA | -0.00365
GTGTGAAC | 0.169
AGCGCGGC | 0.0144
ACTTTAAA | 0.275
ACAACAAA | 0.152
AAATTTGA | 0.123
AATGAAGA | 0.304
AATGATAT | 0.113
AAACAATT | 0.112
ATTTCTAC | 0.253
CTGAAACC | 0.47
CTTGTTCA | -0.105
ATTGAGGG | -0.124
CTCCACAA | 0.00925
AACAAATG | 0.176
ATCCCCTA | -0.0687
GAAACGAA | 0.367
CAGTTTCC | 0.0749

Sequence | PBM E-score
AAAATAAG | 0.183
CATGATAC | 0.242
ACTTAGAT | -0.0771
TATCAACA | 0.149
CACTCCCA | 0.0996
CTATGATA | -0.0247
ACGCGAGC | -0.151
CTTAAAAG | -0.0909
TTTACAAA | 0.294
CAAACGCA | -0.133
AACAGGGC | 0.0987
ATTTTATA | 0.199
CTATTAAC | -0.0267
TCATGAAA | 0.27
AAAAATCC | 0.178
ACGCTGCG | -0.0283
AACACTGG | -0.00819
AGCGGCTC | -0.0004
GCCGCCGC | -0.0603
AGGGTTTC | 0.114
AATTTAAA | 0.269
GGATACTA | 0.0524
CCGGGCAA | -0.0289
ACCCAGGT | -0.218
ACCGCCGC | 0.0865
ATGCGCAT | 0.0672

Sequence | PBM E-score
ACCAACAT | 0.125
CAAATAAA | 0.1
AATTTTAC | 0.251
AAATTCTA | 0.0535
CCTCAAAA | 0.198
ATCCCCTG | -0.157
CGTTCGCA | -0.119
ATAAATGA | 0.189
ATTGAAAA | 0.352
CGTGAAAG | 0.0979
TACAAATA | 0.218
AATAATAC | 0.198
AAATTGTA | 0.048
GTTTCGAA | 0.325
GTTTTAAA | 0.378
GGCTTAGA | -0.0335
GACGTCAC | -0.136
AGCTCAGC | -0.398
GCCCCTCC | 0.445
ACCTGTCA | 0.0912
AAATGATC | -0.0582
CCCCATTA | -0.193
AATGCGGT | -0.0129
GGTTAGCA | -0.0625
CGCTAACC | -0.0284
CGACCGTC | -0.173

Sequence | PBM E-score
ACAAAAAA | 0.311
CAAACATC | 0.192
CAACATCA | 0.0676
CCCATCAG | -0.193
AAATAAAA | 0.291
GGGGTTTA | 0.00666
CCCGTTTA | 0.0626
ACAATTAT | 0.212
CGATGTGA | 0.046
CCATCTCA | -0.0464
CAATGGGA | -0.134
CCAATCCG | 0.281
TGAAAACA | 0.162
AAGAAACT | 0.172
ACCGTGCT | -0.08
GCTTTTAA | -0.0048
TTGATAAA | 0.277
AAATGATA | 0.292
AAAATAAA | 0.286
CAGCGACC | -0.0234
CTCCAGAA | -0.152
AATATAAG | 0.198
GCTGTGAA | -0.0834
AAAGTCCC | -0.0967
TTAACGAA | 0.262
ATTTATAA | 0.267

Sequence | PBM E-score
CTTTAAAG | -0.0155
CCGTTTAA | 0.135
CGTGTTGC | 0.0401
GCACATCA | -0.00042
AGAAAAGC | 0.127
ATAAAGAC | -0.0448
ACTATAAA | 0.241
AATTAATG | 0.232
AACATAGA | 0.287
GAATGATC | 0.00293
GAAAAACA | 0.21
ACCATAAT | 0.114
CGCCGGCC | -0.00587
GGGAGAAC | -0.0492
AAGAAGAG | -0.00818
CTTTCATA | 0.205
TAAATTGA | 0.288
TCGATACA | 0.19
AACGACCA | -0.0479
CTAGATCA | -0.22
CAGTTTCA | 0.374
AGTTTTAA | 0.212
AAACGGAT | 0.265
ATACATAT | 0.294
CGCTTCGA | -0.0748
CCATGAAG | -0.0229

Sequence | PBM E-score
AGTCCCAC | -0.133
AACTCCGC | -0.0808
CCCGCCGG | 0.158
ATAACTAT | 0.0787
CAACAGCC | -0.0347
GGGTTTCA | 0.435
GATCAACA | -0.0858
AAAGAAAG | 0.19
GAGGTAAC | 0.0397
TGTAAAAA | 0.334
ATTTGAAG | 0.0968
TGTCACAA | 0.3
AAGAGCTT | -0.0673
CCCTCCCG | 0.0504
ACCCCACC | 0.373
AGGTTTAG | 0.0936
AAACAACT | 0.174
GCGTTTGA | 0.0907
AAAAAACC | 0.234
ACACTGTC | -0.0374
CAGTAGGC | -0.0958
AACAAATT | 0.268
ATCCTCAA | 0.00575
GAAATAAC | 0.121
AATGTTTC | 0.318
GCCAAAGA | -0.0779

Sequence | PBM E-score
ACCTGCCA | -0.121
AAACATGC | 0.231
ATTTCAAA | 0.272
GCCGAACC | 0.0313
CAATCATC | -0.0782
CTTCACAA | -0.0638
ATAATATG | 0.248
AAACACAA | 0.291
CCGTTGAA | 0.0239
CAACTTTA | 0.161
ATAGCCTG | -0.0913
ACGCCAGT | -0.084
GGTTGTAA | 0.0372
ATGGCCGC | -0.0598
CATTCATA | 0.296
CGGAAAAG | 0.0439
CAATATAC | 0.116
TGATTTAA | 0.266
CTCTTATA | 0.267
CCCCTCCC | 0.365
GGAACGCC | -0.017
ACATCCCT | -0.0649
AGTGAAAG | 0.126
ATCGTCGG | 0.00187
ATTTAAGG | 0.00576
AGAAACAA | 0.26

Sequence | PBM E-score
CAAACCGA | 0.0295
GGATGCGA | -0.201
GAAACGGA | 0.343
CACGAAAG | 0.095
ACTTTTAC | 0.263
CCGCCCGG | -0.0452
GGGGAAAA | 0.112
AACCAATA | 0.195
CTCACTAC | 0.00581
GTGAACGA | 0.047
ATCGAGCC | -0.0583
GCCTCCCA | -0.104
GTAAAAAC | 0.206
ATTTGTAA | 0.288
GTTCCGAA | 0.137
ACCGCGCG | 0.273
ACTAGTCC | -0.104
GAATTAAC | 0.00892
AGAAAGTA | 0.138
AATTAGGA | 0.145
TCATTAAA | 0.324
AAACTTTG | 0.217
AGGCGGGA | 0.0721
TAAAAAGA | 0.248
AAAATCTC | 0.119
ACGCTAGA | -0.209

Sequence | PBM E-score
ACTATTGG | -0.0275
ACAATTTA | 0.163
ACCGCCCG | -0.057
TCGTTGCA | -0.0015
CATTTCCC | 0.295
CGGTCGAA | 0.00203
CAGGTTTC | 0.361
AATATATA | 0.22
AAGTTTTA | 0.287
GCCACCCC | -0.0121
CTGTTACA | 0.378
ACCAACCT | 0.0089
TTATAAAA | 0.268
CATGGAAA | 0.098
AGTATACA | -0.108
GGGTGGGA | 0.319
ATAAACTA | 0.211
ACCGCGCT | -0.16
GGTTTCAC | 0.386
CCAAACCA | 0.0357
ATTCAAAG | 0.145
GGTTTTAA | 0.298
GCGTTTCA | 0.476
ACCTAAAT | 0.11
GGGGCGTA | 0.282
CATTTCAC | 0.099

Sequence | PBM E-score
AGGCGGGG | 0.269
ATCAACTG | -0.112
CAAGTTTC | 0.254
ATTTGATA | 0.258
CCTTTCCC | -0.0368
CATCCCAA | 0.0892
CGGTGGAC | -0.157
AGAAAGGA | -0.0699
CCCGCGGC | 0.224
AATGAACC | 0.105
CAGAAACA | 0.156
AGTGGTAT | -0.0443
ATATAAAG | 0.171
CAAAAAAC | 0.298
ACGACTAT | -0.0677
GCGTTCTA | -0.0704
